Compound activity deposited in PubChem by National Center for Advancing Translational Sciences (NCATS).
Hits are enriched below; roughly 6.1% of the tested compounds scored in any of these assays.
ATXN2 expr inh = Primary qHTS for Inhibitors of ATXN expression. hit rate 0.72% among 360,000. HEK-293 ATXN2-luciferase reporter, luminescence, 24 h. Potency, µM (highest dose often 57 µM), for the others: at the top dose activity change, negative = inhibition, usual class: inhibitors; also: % is scaled to controls: 0 for no effect and ±100 for the full control effect; nearly all actives have a fitted effect of over 55% in size
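ATXN2-luciferase reporter cells (luciferase flanked by upstream and downstream ATXN2 gene portions) were treated 24 h at 37 °C with compounds at up to 57 uM. SteadyGlo luminescence gave expression; GF-AFC fluorescence gave viability.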
ATXN viability = Viability Counterscreen for Primary qHTS for Inhibitors of ATXN expression. AID 651635, 2014. hit rate 0.49% among 400,000. Potency, µM (highest dose often 56.7 µM), usual class: cytotoxic. S2 cells (HEK-293 line with an ATXN2-luciferase reporter) viability, CellTiter-Fluor protease fluorescence, 24 h; also: nearly all actives have a fitted effect of over 40% in size
Gal4-VP16 FLuc = VP16 counterscreen qHTS for inhibitors of ROR gamma transcriptional activity; Drosophila S2 Gal4-VP16 UAS-luciferase, luminescence, 20 h; Potency, µM (top dose mostly 53.6 µM), without a hit: at the top dose activity, negative = inhibition, most hits filed as inhibitors; hit rate 3.5% among 310,000; AID 2546, 2010;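 also: Gal4-VP16 expression switched on by copper sulfate through the metallothionein promoter; % is scaled to controls: 0 for no effect and ±100 for the full control effect; nearly all actives have a fitted effect of over 50% in size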
HepG2 viability = qHTS for Inhibitors of TGF-b: Cytotox Counterscreen; hit rate 0.76% among 410,000; Potency, µM (titrated, usually from 46.1 µM), without a hit: top-dose activity change, negative = cytotoxicity, usual class: cytotoxic; HepG2 CAGA-GFP viability, ATP luminescence, 18 h; AID 588856, 2011
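HepG2 CAGA-GFP cells (1000/well, DMEM with 1% FBS) received compound, then TGF-beta at 500 pg/mL final, and were incubated 18 hours at 37 degrees C. Viability was read by CellTiter-Glo luminescence. Media-only wells were set as complete cell-killing and DMSO as no toxicity.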
RORgamma inh = qHTS for inhibitors of ROR gamma transcriptional activity | Nuclear receptor ROR-gamma (Mus musculus), P51450 | Drosophila S2 Gal4-RORgamma UAS-luciferase reporter, 20 h | Potency, µM (series often up to 53.6 µM), for inactives: at the top dose activity change, negative = inhibition, usual class: inhibitors | hit rate 5.4% among 310,000 | AID 2551, 2010; also: % is scaled to controls: 0 for no effect and ±100 for the full control effect; nearly all actives have a fitted effect of over 60% in size
Target sequence (P51450 whole entry, looked up, the tested form may be a part): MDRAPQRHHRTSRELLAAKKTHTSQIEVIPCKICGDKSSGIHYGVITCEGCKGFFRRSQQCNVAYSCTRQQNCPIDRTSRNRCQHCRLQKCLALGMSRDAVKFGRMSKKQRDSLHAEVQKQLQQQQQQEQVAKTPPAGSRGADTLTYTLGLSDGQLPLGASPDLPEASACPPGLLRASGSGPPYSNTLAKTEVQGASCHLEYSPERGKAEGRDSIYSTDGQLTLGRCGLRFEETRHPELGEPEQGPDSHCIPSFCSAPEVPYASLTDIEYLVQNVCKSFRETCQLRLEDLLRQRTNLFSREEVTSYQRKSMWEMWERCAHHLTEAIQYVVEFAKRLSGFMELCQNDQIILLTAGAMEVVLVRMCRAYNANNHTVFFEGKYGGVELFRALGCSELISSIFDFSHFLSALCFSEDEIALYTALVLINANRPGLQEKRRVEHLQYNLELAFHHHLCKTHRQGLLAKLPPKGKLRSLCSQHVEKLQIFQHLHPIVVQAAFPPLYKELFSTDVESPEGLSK
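Stably transfected Drosophila Schneider cells are the test system, with ROR gamma fused to Gal4 and luciferase under UAS control; luminescence is read after 20 hr of 700 uM copper sulfate induction at ambient temperature.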
TGFb inhibitor = qHTS for Inhibitors of TGF-b | Potency, µM (titrated, usually from 46.1 µM), inactives show at the top dose activity, negative = inhibition, most hits filed as inhibitors | hit rate 1.2% among 410,000 | AID 588855, 2011 | HepG2 CAGA-GFP TGF-b/SMAD3 reporter, GFP fluorescence, 18 h; TGF-beta stimulated, 500 pg/mL final; also: % is scaled to controls: 0 for no effect and ±100 for the full control effect; nearly all actives have a fitted effect of over 65% in size
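Per well, imaged GFP fluorescence of HEPG2 CAGA-GFP cells gives the signal; cells get compound, then TGF-beta (500 pg/mL final), 18 h at 37 degrees C; %Activity versus -TGF-beta and +DMSO controls.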
* hit, by the source's call; i = inactive; u = inconclusive; x = not tested or not shown; ! = not active in a repeat; [ ] = remark or other dose. Calls follow the shape of the dose curve; as a rule, active = well fitted curve in the direction sought with a large enough effect; inconclusive = small, poorly fitted or top-dose-only effect, or another doubt; inactive = no such curve, though single readings can be large; an effect the other way counts as inactive or inconclusive. Potency is read from the fitted curve at half-maximal effect.

SMILES | ATXN2 expr inh | ATXN viability | Gal4-VP16 FLuc | HepG2 viability | RORgamma inh | TGFb inhibitor
COCCNC(=O)c1c(NC(=O)c2cc(=O)c3cc(Cl)ccc3o2)sc2c1CCCC2 | x | x | x | 10% | x | 0%
Cc1csc2c(N3CCN(C(=O)Nc4ccc(OC(F)(F)F)cc4)CC3)ncnc12 | -28% | i | 13µM* | -11% | u | u
CC(C)[C@@H](N)C(=O)N/N=C/c1ccc2ncccc2c1 | 18% | i | -1% | 3% | 24% | 10%
COc1ccc(O)c(-c2c(-c3ccc(Cl)cc3)n[nH]c2C)c1 | -1% | i | -18% | -24% | u | u
O=C(NCC1(N2CCOCC2)CCCCC1)c1cnn(-c2nccc(-c3cccs3)n2)c1C1CC1 | x | i | x | x | x | x
N#Cc1ncc(-c2ccc3c(c2)OCCOCCOCCOCCO3)nc1C#N | 14% | u | u | -15% | 13µM* | u
Cn1c(Cl)c(/C=N/OC(=O)c2ccccc2Cl)c2ccccc21 | -3% | i | -8% | -6% | 0% | u
CCOC(=O)Cn1c(=O)n(CC2CCCO2)c2nc(-c3ccccc3F)nc(C(N)=O)c21 (stereo not given) | 6% | i | x | -4% | x | 1%
c1cc2c3c(c1)CCC[N+]3(C1CCCCC1)CCC2 | x | x | x | -11% | x | -25%
CCc1ccc(CNC(=O)c2cnc3sc(N4CCCCCC4)nn3c2=O)cc1 | x | x | x | -23% | x | -55%
Cc1ccc2nc(NCc3ccccc3Cl)c3nnnn3c2c1 | 8% | i | x | -3% | x | 69%
COc1ccc(C2(C(=O)NCC3Cc4cccc(-c5cccnc5)c4O3)CCCC2)cc1 (stereo not given) | x | i | x | x | x | x
COc1ccc(Cn2c(/C=C/c3ccccc3)nc3ccccc32)cc1 | 99% | i | u | -60% | 7.1µM* | u
O=C(Nc1cc(Cl)cc(Cl)c1)c1ccc(Cn2c(=O)[nH]c3ccsc3c2=O)cc1 | -24% | 19µM* | u | -37% | u | u
C=C(C)C(=O)C1CCCCC1 | x | x | -1% | x | 0% | x
Cc1ccccc1-c1cccc(CN2CCc3nnc(C(NS(C)(=O)=O)C(C)C)n3CC2)c1 (stereo not given) | x | i | x | x | x | x
CCCCC(=O)Nc1nc2ccc(C(=O)OC)cc2s1 | 33% | i | u | 1% | 8.9µM* | 0%
Cc1ccc(C(=O)CCS(=O)(=O)c2ccc(Br)cc2)cc1 | -3% | i | u | -79% | -143% | u
COc1cccc(-c2nnc(NC(=O)c3ccc(S(=O)(=O)N4CCOCC4)cc3)o2)c1 | u | i | 0.89µM* | -4% | 0.5µM* | -23%
CC(NC(=O)c1ccccc1)C(=O)NC1=NCCS1 (stereo not given) | 4% | i | 10% | 1% | 12% | -22%
CCc1[nH]nc2c1C(c1ccc(Br)s1)C(C#N)=C(N)O2 (stereo not given) | 0% | i | u | -99% | 11µM* | 11µM*
COc1ccc(NC(=O)c2c(NCc3cccc(F)c3)sc3c2CCC3)c(OC)c1 | u | x | x | -34% | x | -19%
Cc1ccc(NC(=O)C2Cc3ccccc3N2C(=O)c2ccccc2)cc1Cl (stereo not given) | -1% | i | x | 2% | x | 0%
CCCCCCc1cc2cc(S(=O)(=O)c3ccc(Cl)cc3)c(=O)oc2cc1O | u | x | 20µM* | -59% | u | 11µM*
CCN(Cc1nc2ccccc2c(=O)[nH]1)Cc1cc(=O)oc2cc(OC)ccc12 | 0% | i | 16µM* | 4% | 14µM* | -1%
SMILES | ATXN2 expr inh | ATXN viability | Gal4-VP16 FLuc | HepG2 viability | RORgamma inh | TGFb inhibitor
CC1=NN(Cc2c(C)nn(Cc3ccccc3)c2C)C(C)(C)C1 | -2% | i | 9% | 4% | 13µM* | 19%
O=C(Nc1ccccc1)Nc1ccc(-c2ccc(C(=O)[C@H]3CCC[C@H]3C(=O)O)cc2)cc1 | 26% | x | x | x | x | x
O=C(CCl)N(O)c1ccc(C=Cc2ccccc2)cc1 | u | 6.7µM* | x | -71% | x | u
Cc1ccc(NC(=O)c2cc(S(=O)(=O)N3CCCC(C)C3)cn2C)c(Br)c1 (stereo not given) | -14% | i | x | -24% | x | -5%
O=C(c1ccc(Cl)cc1)N1CCC(c2ccncc2)CC1 | -14% | i | x | 1% | x | -10%
Cc1ccc(C(=O)NC(=S)NNC(=O)COc2ccccc2C)cc1 | -24% | i | u | -22% | 4µM* | 9%
Cc1ccc(C)c(N2CCN(C(=O)c3noc4c3CCCCC4)CC2)c1 | x | x | x | -27% | x | 13µM*
OCCN(CCO)CC(O)COc1ccc(C23CC4CC(CC(C4)C2)C3)cc1 (stereo not given) | u | i | -19% | -88% | u | 18µM*
O=[N+]([O-])c1ccc(-c2ccc(/C=N/Nc3nc(NCc4ccccc4)nc(N4CCOCC4)n3)o2)cc1 | -15% | i | u | -55% | 13µM* | -26%
CCOc1ccc(C2c3c(-c4cc(C)ccc4O)n[nH]c3C(=O)N2Cc2cccnc2)cc1OCC (stereo not given) | 8% | i | x | -18% | x | -17%
CCCNC(=S)N1CCC(NC(=O)c2cccc(C)c2)CC1 | -18% | i | 0% | -9% | -13%[1.91 µM] | 4%
CC(C)(C)c1ccc(C(=O)NCC(c2ccco2)S(=O)(=O)c2ccccc2)cc1 (stereo not given) | u | u | x | -25% | x | -20%
COc1cccc(/C=N/NC(=O)c2ccoc2C)c1O | u | u | 0.5µM* | -57% | 0.063µM* | u
COc1ccc(S(=O)(=O)Nc2cc(C(C)C)c(O)cc2C)cc1 | -8% | i | u | -35% | 16µM* | -22%
Cc1c(C(=O)NC2CCCC2)sc2ncnc(NCCN(C)C)c12 | x | i | x | x | x | x
CC(C)OCCCN1C(=O)c2[nH]nc(-c3ccccc3O)c2C1c1ccc(OCc2ccccc2)cc1 (stereo not given) | x | x | x | -95% | x | u
COc1cccc(C(=O)NC2=NCCS2)c1 | u | i | u | 5% | 10µM* | 10%
O=[N+]([O-])c1cc2c(cc1/C=N/n1c(-c3ccccc3)n[nH]c1=S)OCO2 | -21% | i | u | 0% | 5.6µM* | 0%
COc1ccc(C(=O)NCCc2sc(-c3ccc(Cl)cc3)nc2C)c(OC)c1 | u | u | x | -21% | x | u
COc1ccccc1Nc1nn2c(=O)c3ccc(C(=O)N4CCCC(C)C4)cc3nc2s1 (stereo not given) | u | 32µM*! | -14% | 8% | 0% | -27%
